Inconclusive results are not listed. The source made the active and inactive calls. Unless noted, calls follow the shape of the dose curve; as a rule, active = well fitted curve in the direction sought with a large enough effect; inconclusive = small, poorly fitted or top-dose-only effect, or another doubt; inactive = no such curve, though single readings can be large; an effect the other way counts as inactive or inconclusive. Bounds are passed on as bounds.

For assay [1], the target named is Lysosomal acid glucosylceramidase (Homo sapiens) (UniProt P04062). The experiment in a line: Glucocerebrosidase-p2 (AID 348; in the data active = potency below about 10 µM; also: potency is read from the fitted curve at half-maximal effect). The following applies: purified GBA, blue fluorogenic substrate, 40 min. The method, boiled down: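 Compounds titrated from 0.6 nM upwards against 0.2 nM enzyme in pH 5.9 citric acid/KH2PO4, taurocholate, tween-20; blue fluorogenic substrate 80 uM, 40 min room temperature, stopped and read Ex 365/Em 440 for AC50.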
Lysosomal acid glucosylceramidase (Homo sapiens), sequence (P04062 whole entry, looked up): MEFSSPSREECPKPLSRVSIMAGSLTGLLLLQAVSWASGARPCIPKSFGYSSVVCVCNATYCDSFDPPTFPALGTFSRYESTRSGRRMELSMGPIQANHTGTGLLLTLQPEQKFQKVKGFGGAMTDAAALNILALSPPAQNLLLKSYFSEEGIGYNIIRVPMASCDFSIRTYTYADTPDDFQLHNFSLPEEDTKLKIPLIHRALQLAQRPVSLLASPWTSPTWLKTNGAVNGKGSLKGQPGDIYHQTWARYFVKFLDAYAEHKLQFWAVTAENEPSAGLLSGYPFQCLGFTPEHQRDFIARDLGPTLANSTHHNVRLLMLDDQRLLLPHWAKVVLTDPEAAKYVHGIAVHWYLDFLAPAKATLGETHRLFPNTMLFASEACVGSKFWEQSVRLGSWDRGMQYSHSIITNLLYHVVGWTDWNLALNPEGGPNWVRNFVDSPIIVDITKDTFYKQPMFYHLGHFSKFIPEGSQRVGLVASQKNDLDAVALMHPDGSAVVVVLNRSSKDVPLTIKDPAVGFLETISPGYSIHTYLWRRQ

Assay [2] addresses Cytochrome P450 1A2 (Homo sapiens) (UniProt P05177). Briefly: p450-cyp1a2 (AID 410; calls by dose curve; also: potency is read from the fitted curve at half-maximal effect). The following applies: recombinant CYP1A2, luciferin-ME demethylation, luminescence; series mostly up to 57 µM. Summed up:
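Luminescent readout of luciferin formed from Luciferin-ME by human CYP1A2; data normalized against complete inhibition by 57 uM furafylline. Enzyme 20nM, substrate 100uM at Km, 100mM KPO4 buffer, 60 min reaction at room temperature.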

The nature of assay [3]: Stat Signaling Pathway (AID 446; active = well fitted curve in either direction with a large enough effect, not every such curve was filed as active;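 also: ME-180 cervical cancer cells given 40 pM IL-6 alongside compound; SIE-controlled beta-lactamase reporter measured as 460/530 nm FRET emission ratio; % is scaled to controls: 0 for no effect and ±100 for the full control effect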). The conditions noted are these: ME-180 SIE beta-lactamase reporter, IL-6 stimulated, 5 h; at 7.69 µM (top of the series) unless noted. Summed up: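 ME-180 cells carrying a SIE-driven beta-lactamase reporter are stimulated with 40 pM IL-6 for 5 h at 37C in the presence of compound. The 460/530 nm FRET substrate ratio is read after 2.5 h at RT. Data are normalised to 300 pM IL-6 and to 125 nM JAK inhibitor controls.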

Assay [4] deals with Glucocorticoid receptor (Homo sapiens) (UniProt P04150). The experiment in a line: GR-GFP Redistribution (AID 450;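 active = compounds whose dose series gives a full or clear partial fitted curve of increased nuclear translocation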; also: potency is read from the fitted curve at half-maximal effect). The conditions noted are these: U2OS GR-GFP nuclear translocation, laser cytometry, 2 h.
Glucocorticoid receptor (Homo sapiens), sequence (P04150 whole entry, looked up, the tested form may be a part): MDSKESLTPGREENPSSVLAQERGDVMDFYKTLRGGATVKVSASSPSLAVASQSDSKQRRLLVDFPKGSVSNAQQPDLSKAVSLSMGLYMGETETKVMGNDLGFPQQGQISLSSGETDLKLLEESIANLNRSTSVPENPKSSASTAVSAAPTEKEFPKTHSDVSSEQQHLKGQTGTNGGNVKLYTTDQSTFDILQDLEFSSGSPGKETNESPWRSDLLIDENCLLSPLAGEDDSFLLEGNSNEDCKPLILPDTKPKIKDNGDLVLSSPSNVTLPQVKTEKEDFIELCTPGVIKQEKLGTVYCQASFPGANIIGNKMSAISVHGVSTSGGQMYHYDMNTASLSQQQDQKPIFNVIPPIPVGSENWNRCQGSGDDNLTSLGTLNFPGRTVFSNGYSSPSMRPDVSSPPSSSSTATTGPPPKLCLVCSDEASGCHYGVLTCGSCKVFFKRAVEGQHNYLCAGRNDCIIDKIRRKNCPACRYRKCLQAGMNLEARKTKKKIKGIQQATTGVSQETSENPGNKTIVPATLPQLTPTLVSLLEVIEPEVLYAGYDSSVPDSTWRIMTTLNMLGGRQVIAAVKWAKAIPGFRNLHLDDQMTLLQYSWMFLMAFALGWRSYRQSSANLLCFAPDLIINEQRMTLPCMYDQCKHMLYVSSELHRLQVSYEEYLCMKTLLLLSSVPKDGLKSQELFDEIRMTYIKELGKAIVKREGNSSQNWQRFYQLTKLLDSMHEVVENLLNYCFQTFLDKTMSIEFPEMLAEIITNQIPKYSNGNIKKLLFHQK
For assay [5] the target is unchanged. Briefly: GR-EFC Redistribution (AID 451; calls by dose curve; also: potency is read from the fitted curve at half-maximal effect). The following applies: CHO-K1 GR-EFC translocation, beta-gal luminescence, 2 h. The method, boiled down: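 CHO-K1 cells expressing nuclear EA and GR-ED fragments of b-gal; compounds titrated up to 46 uM final, 2 h at 37 C. GR nuclear translocation read as complemented b-gal luminescence after 1 h RT detection.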
Assay [6] addresses Mitogen-activated protein kinase 10 (Mus musculus) (UniProt Q61831). The experiment in a line: JNK3 AlphaScreen Assay (AID 530; active = well fitted curve in either direction with a large enough effect, not every such curve was filed as active;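 also: kinase came from lysate of stimulated human HepG2 cells; signal reports phosphorylation of biotinylated GST-cJun 1-79 at Ser73 with 10 µM ATP; % is scaled to controls: 0 for no effect and ±100 for the full control effect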). The following applies: JNK3 lysate, c-Jun phosphorylation; series mostly up to 57.1 µM. The method, boiled down: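 Pre-activated (IL-1β/TNFα) JNK3 in HepG2 lysates phosphorylates biotin-GST-cJun(1-79), 10 uM ATP; anti-phospho-cJun(Ser73) AlphaScreen read at room temperature, pH 7.6 Tris buffer. Compounds pre-incubated 15 min as titrations.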
Background: In Alpha technology, singlet oxygen from a donor bead excites a nearby acceptor bead.

Assay [7] addresses 3',5'-cyclic-AMP phosphodiesterase 4B (Homo sapiens) (UniProt Q07343). The experiment in a line: qHTS Assay for Inhibitors of PDE-IV (AID 607; active = well fitted activation curve with a large enough effect in the main read-out, with a control signal flat, not every such curve was filed as active; also: % of control where 0% means no effect). The conditions noted are these: HEK293 ACTOne CNG channel cells, membrane potential fluorescence; series mostly up to 22.9 µM. Summed up: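 HEK293 ACTOne cells with CNG channel (1000/well), endogenous PDE4; membrane potential dye, compounds up to 22.9 uM final. Fluorescence Ex 535/Em 590; RO 20-1724 (100 uM final) as reference.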

Assay [8] in a line: qHTS Assay for Lipid Storage Modulators (AID 1519; calls by dose curve). The following applies: Drosophila S3 cells, BODIPY lipid droplet/cell ratio, laser cytometry, cells loaded with oleic acid; for activity change, negative = inhibition: at 57.5 µM (top of the series). The method, boiled down:
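Cells seeded at 5,000 per well were treated with compounds over a concentration series and loaded with oleic acid (400 uM, as added). Lipid droplet fluorescence (488 nm excitation, 500-530 nm channel) was read by laser-scanning cytometry and normalized to 20 uM Triacsin C.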
(In general: In qHTS, concentration-response curves come from the screen itself.)

Assay [9] concerns the target Dual specificity protein kinase CLK4 (Homo sapiens) (UniProt Q9HAZ1). Briefly: qHTS Assay for Inhibitors of CDC-like Kinase 4 (Kinase-Glo Assay) (AID 1770). Also: nearly all actives have a fitted effect of over 65% in size. Also: potency is read from the fitted curve at half-maximal effect. The conditions noted are these: recombinant Clk4, Kinase-Glo ATP depletion luminescence; series mostly up to 66.7 µM. The method, boiled down:
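Substrate mix (RS peptide 100 uM, ATP 1 uM) dispensed, compound pinned in, then Clk4 added to 25 nM final. Incubated 4.5 h at RT; Kinase-Glo reagent added, luminescence read after 5 min.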

Assay [10] has the same target. Briefly: qHTS Assay for Inhibitors of CDC-like Kinase 4 (ADP-Glo Assay) (AID 1771). Also: nearly all actives have a fitted effect of over 70% in size. Also: potency is read from the fitted curve at half-maximal effect. The conditions noted are these: recombinant CLK4, ADP-Glo luminescence; series mostly up to 80 µM. Summed up: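 Luminescence from ADP-Glo reports ADP produced by 25 nM Clk4 acting on 100 uM RS repeat peptide with 1 uM ATP over 1 hr at room temperature; residual ATP is depleted before ADP is converted to ATP for detection.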

The target is the same in assay [11]. The experiment in a line: qHTS Assay for Inhibitors of CDC-like Kinase 4 (ADP-FP Assay) (AID 1795). Also: nearly all actives have a fitted effect of over 60% in size. Also: potency is read from the fitted curve at half-maximal effect. The following applies: Transcreener ADP fluorescence polarization; series mostly up to 50 µM. The method, boiled down: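 Clk4 6.25 nM; RS peptide 100 uM; ATP 1 uM; 25 mM Tris pH 7.5, 10 mM MgCl2; 1 h reaction. ADP detected via antibody/orange tracer FP displacement; TG003 positive control.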

For assay [12], the target named is Ubiquitin carboxyl-terminal hydrolase 1 (Homo sapiens) (UniProt O94782). The experiment in a line: Inhibitors of USP1/UAF1: Pilot qHTS (AID 504865).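 Also: rhodamine fluorescence freed from ubiquitin-rhodamine substrate followed over time; top concentration of the series differs between compounds; % is scaled to controls: 0 for no effect and ±100 for the full control effect; nearly all actives have a fitted effect of over 35% in size.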 The following applies: purified USP1/UAF1, Ub-rhodamine cleavage fluorescence; series mostly up to 54.9 µM. Summed up: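 In 50mM HEPES pH 7.8 containing 0.5mM EDTA, 1mM TCEP, 0.1 mg/ml BSA and 0.01% Tween-20, 1nM USP1/UAF1 is exposed to compound for 15 min, then Ub-Rho (150nM final) is added and fluorescence is read over time.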
Ubiquitin carboxyl-terminal hydrolase 1 (Homo sapiens), sequence (O94782 whole entry, looked up): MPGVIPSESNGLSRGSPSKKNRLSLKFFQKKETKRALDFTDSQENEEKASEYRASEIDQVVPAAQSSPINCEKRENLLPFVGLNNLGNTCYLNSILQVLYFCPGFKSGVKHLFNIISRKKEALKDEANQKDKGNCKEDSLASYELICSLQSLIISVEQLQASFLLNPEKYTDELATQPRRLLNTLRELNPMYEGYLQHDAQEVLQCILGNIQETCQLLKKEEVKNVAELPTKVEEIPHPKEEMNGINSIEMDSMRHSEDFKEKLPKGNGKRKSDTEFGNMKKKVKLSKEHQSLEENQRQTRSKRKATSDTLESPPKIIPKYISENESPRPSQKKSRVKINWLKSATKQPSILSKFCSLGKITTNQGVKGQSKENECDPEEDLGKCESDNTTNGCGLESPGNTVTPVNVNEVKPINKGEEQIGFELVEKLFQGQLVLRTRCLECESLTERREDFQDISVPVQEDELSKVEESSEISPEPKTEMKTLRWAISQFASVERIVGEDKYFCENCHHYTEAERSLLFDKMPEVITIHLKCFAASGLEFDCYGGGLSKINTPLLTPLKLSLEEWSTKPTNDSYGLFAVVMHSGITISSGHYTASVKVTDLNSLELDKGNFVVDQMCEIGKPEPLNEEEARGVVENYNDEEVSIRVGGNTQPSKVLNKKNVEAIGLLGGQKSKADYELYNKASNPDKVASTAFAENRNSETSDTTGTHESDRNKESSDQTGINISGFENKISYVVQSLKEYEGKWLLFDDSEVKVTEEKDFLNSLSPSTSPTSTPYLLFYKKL

Assay [13] in a line: Primary qHTS for small molecule stabilizers of the endoplasmic reticulum resident proteome: Secreted ER Calcium Modulated Protein (SERCaMP) assay (AID 1508630). Also: % is scaled to controls: 0 for no effect and ±100 for the full control effect. The following applies: SH-SY5Y GLuc-SERCaMP (Gaussia luciferase released on ER calcium loss) secretion, thapsigargin, luminescence; series mostly up to 38.4 µM. Summed up: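 GLuc-SERCaMP-expressing SH-SY5Y cells, pretreated 16 h with compound, are challenged with thapsigargin to empty ER calcium stores; after 4 h, coelenterazine is added directly to the medium and luminescence is imaged.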

Assay [14] deals with Cytochrome P450 3A4 (Homo sapiens) (UniProt P08684). Briefly: qHTS Assay for Activators of Cytochrome P450 3A4 (AID 885). Also: nearly all actives have a fitted effect of over 65% in size. The conditions noted are these: recombinant CYP3A4, Luciferin-PPXE luminescence, 60 min; series mostly up to 57.1 µM. The method, boiled down: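 Human CYP3A4 (20 nM) with Luciferin-PPXE at 25 uM (its KM) in 200 mM KPO4; 10 min compound preincubation, then NADPH regeneration and 60 min reaction at RT. Luciferin read by luminescence; normalized to 57 uM ketoconazole full inhibition.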
Cytochrome P450 3A4 (Homo sapiens), sequence (P08684 whole entry, looked up): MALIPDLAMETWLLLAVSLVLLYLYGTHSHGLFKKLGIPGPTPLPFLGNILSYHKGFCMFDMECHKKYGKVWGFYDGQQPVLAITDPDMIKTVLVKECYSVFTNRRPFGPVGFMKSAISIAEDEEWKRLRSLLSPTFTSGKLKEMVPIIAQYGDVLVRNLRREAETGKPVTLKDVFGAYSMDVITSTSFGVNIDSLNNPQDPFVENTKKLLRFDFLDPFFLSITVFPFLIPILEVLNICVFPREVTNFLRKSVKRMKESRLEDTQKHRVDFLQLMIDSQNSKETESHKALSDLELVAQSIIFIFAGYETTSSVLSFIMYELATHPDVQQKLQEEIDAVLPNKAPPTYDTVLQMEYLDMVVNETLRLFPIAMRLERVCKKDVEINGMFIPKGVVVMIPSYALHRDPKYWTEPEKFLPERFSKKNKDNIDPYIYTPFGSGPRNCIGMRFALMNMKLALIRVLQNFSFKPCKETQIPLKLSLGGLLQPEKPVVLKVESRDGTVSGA

Assay [15] can be described thus: AP1 Signaling Pathway (AID 357; active = well fitted curve in either direction with a large enough effect, not every such curve was filed as active;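 also: ME-180 reporter cells stimulated with EGF at its EC50 level; % is scaled to controls: 0 for no effect and ±100 for the full control effect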). The following applies: ME-180 AP-1-bla reporter, EGF-induced, beta-lactamase ratio, 5 h; at 7.69 µM (top of the series) unless noted. Summed up: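 A ratiometric CCF4 readout (405 nm excitation; 460 and 530 nm emission) quantified AP-1-driven beta-lactamase in ME-180 cells after 5 h with compound and EC50 EGF; AC50 values were derived for activators and inhibitors.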

Assay [16] is described as follows: NFAT Signaling Pathway (AID 444; active = well fitted curve in either direction with a large enough effect, not every such curve was filed as active). The conditions noted are these: Jurkat NFAT-bla M1, carbachol, beta-lactamase ratio, 5 h; at 7.69 µM (top of the series) unless noted. The method, boiled down:
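Jurkat cells with NFAT-driven β-lactamase reporter and co-expressed M1 receptor, stimulated with carbachol (final 1 uM, ~EC50), compound titration, 5 h at 37 °C. CCF4 loaded 1 h at RT; 460/530 nm ratio gave %activity and AC50.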

The nature of assay [17]: qHTS Assay for Identification of Small Molecule Agonists for Hypoxia Response Element Signaling Pathway (AID 914; active = well fitted activation curve with a large enough effect in the signal ratio, with a control signal flat, not every such curve was filed as active; the % refers to the signal ratio; also: potency is read from the fitted curve at half-maximal effect). The conditions noted are these: ME-180 (cervical carcinoma) HRE-bla reporter, beta-lactamase ratio, CoCl2, 17 h; activation: stronger effect = higher value. The method, boiled down: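 Reporter activity (beta-lactamase, CCF4 460nm/530nm ratio) in HRE-bla ME-180 cells is recorded after 17 h compound exposure with EC50 CoCl2 at 37 degrees Celsius. AC50 values come from titration data.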

[18] abbreviates: measured here: cell count channel max response.
The mark [19] stands for this setting: measured here: lipid channel max response.

Dual specificity protein kinase CLK4 (Homo sapiens), sequence (Q9HAZ1 whole entry, looked up): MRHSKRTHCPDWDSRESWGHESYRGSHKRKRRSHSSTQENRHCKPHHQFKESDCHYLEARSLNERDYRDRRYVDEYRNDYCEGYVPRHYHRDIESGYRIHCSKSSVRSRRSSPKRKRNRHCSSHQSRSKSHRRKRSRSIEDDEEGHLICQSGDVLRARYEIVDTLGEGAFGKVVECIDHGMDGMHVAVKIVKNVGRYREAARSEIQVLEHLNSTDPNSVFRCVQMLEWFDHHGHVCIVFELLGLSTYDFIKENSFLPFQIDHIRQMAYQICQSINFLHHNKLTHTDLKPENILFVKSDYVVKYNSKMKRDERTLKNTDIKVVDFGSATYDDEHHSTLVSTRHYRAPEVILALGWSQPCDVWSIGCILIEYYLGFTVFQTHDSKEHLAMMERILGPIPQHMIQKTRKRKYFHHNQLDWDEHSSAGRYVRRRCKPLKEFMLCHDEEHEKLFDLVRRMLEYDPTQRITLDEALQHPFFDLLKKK
Cytochrome P450 1A2 (Homo sapiens), sequence (P05177 whole entry, looked up): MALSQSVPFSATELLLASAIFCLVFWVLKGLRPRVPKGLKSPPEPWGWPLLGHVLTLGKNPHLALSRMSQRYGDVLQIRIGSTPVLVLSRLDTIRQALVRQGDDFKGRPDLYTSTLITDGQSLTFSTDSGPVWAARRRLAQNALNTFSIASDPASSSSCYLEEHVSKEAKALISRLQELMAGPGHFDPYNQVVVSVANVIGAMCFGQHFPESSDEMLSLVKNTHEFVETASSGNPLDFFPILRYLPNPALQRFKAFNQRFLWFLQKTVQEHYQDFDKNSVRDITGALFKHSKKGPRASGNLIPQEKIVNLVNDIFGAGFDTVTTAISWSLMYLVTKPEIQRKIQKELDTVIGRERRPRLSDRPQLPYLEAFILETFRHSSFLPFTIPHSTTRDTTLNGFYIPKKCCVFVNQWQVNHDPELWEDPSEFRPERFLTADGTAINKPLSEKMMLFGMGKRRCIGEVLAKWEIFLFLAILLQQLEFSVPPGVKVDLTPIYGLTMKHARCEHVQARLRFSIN
3',5'-cyclic-AMP phosphodiesterase 4B (Homo sapiens), sequence (Q07343 whole entry, looked up): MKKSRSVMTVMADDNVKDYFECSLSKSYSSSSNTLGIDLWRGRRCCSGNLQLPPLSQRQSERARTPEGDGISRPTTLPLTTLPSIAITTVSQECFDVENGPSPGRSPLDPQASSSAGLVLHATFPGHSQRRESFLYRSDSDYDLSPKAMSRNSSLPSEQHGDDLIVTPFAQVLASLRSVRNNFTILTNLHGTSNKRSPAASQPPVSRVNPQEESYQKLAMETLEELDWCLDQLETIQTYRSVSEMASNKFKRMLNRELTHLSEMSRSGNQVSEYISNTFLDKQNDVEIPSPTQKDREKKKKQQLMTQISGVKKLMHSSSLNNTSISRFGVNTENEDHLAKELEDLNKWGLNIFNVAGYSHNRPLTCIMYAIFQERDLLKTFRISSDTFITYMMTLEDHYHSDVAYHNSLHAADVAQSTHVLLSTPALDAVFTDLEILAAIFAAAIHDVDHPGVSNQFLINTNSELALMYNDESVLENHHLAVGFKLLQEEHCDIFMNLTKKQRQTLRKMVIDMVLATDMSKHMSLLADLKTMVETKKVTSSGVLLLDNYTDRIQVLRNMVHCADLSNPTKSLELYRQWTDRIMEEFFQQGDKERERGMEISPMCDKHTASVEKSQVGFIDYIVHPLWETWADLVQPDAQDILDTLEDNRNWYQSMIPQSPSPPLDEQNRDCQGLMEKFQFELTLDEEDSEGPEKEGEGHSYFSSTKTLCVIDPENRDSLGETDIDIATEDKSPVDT

Turning to `COc1cccc(Cn2c(=O)c(-c3cc(F)cc(F)c3)nc3cnc(N(C)C)nc32)c1`, the values for the Potency in assay [1], in assay [4] and in assay [5] were > 11.4 µM (inactive), > 9.22 µM (inactive) and > 46 µM (inactive), respectively. The Potency entry in assay [2], in [7], in assay [9], in [10], in assay [11] and in assay [12] was “inactive” each time. The Potency entry in assay [13] is “inactive”. In addition, in assay [3], the activity, negative = inhibition was 91.4% [activator] (active). Besides, in assay [6], the outcome was inactive. Moreover, the activity change, negative = inhibition in assay [8] was -0.73% (inactive). The max response in assay [8] (setting [18]) worked out at 19.9%; in assay [8] (setting [19]), 18.8%.

For `COCCNc1ncnc2ccc(-c3cccc(OC)c3)cc12`, the Potency in assay [1] is > 11.4 µM (inactive); in assay [2], 0.794 µM (active); in [4], > 46 µM (inactive); in assay [5], > 46 µM (inactive); in assay [9], 0.708 µM (active); in [10], 0.562 µM (active). The Potency in assay [11] is 0.501 µM (active). The activity, negative = inhibition in [3] was -27.4% (inactive). Moreover, in [6], the outcome was inactive. In addition, the Potency result in assay [7], in [14], in [12] and in [13] was “inactive” in each case. Further, the activity change, negative = inhibition in assay [8] is -4.77% (inactive). The max response was -9.38% in assay [8] (setting [18]) and -14.2% in assay [8] (setting [19]).

In the case of `O=c1c(-c2ccc(F)cc2)nc2cnc(N3CCNCC3)nc2n1C1CC1`, the Potency in assay [1] is > 11.4 µM (inactive); in assay [2] it was 2.51 µM (active); in assay [4], > 9.22 µM (inactive); in assay [5], > 46 µM (inactive). Moreover, the compound was called inactive in assay [6]. Further, the Potency entry in [7], in assay [14], in assay [9], in assay [10], in [11] and in [12] was “inactive” throughout. In [13], the Potency result was “inactive”. Besides, in assay [8], the activity change, negative = inhibition was 2.85% (inactive). Besides, the max response in assay [8] (setting [18]) was 26.5%; in assay [8] (setting [19]) it was 28.4%.

As for `O=c1cnc2cncnc2n1Cc1ccc(F)cc1`, the results for the Potency in assay [1] and in assay [5] were > 11.4 µM (inactive) and > 46 µM (inactive), respectively. Further, the results for the activity change, negative = inhibition in assay [15], in assay [16] and in assay [8] were 8.77% (inactive), -27.6% (inactive) and -2.55% (inactive), respectively. Further, the activity, negative = inhibition in assay [3] is -8.63% (inactive). For the same compound, the result in assay [6] was inactive. Moreover, the Potency entry in [14], in [9], in assay [10], in [11], in assay [12] and in assay [13] was “inactive” in each case. Moreover, the max response in [8] (setting [18]) was -3.3%; in assay [8] (setting [19]) it was -6.15%.

Take `CN1CCN(c2ncc3nc(-c4cc(F)cc(F)c4)c(=O)n(CCc4ccccc4)c3n2)CC1`: the Potency in assay [1] is > 11.4 µM (inactive); in assay [4], > 9.22 µM (inactive); in [5] it was > 46 µM (inactive). Further, the Potency result in assay [2], in [7], in assay [14], in [9], in assay [10] and in assay [11] was “inactive” each time. In addition, the Potency result in assay [12] and in assay [13] was “inactive” throughout. Also, the compound was classed as inactive in assay [6]. In assay [8], the activity change, negative = inhibition was -3.87% (inactive). Further, the max response came out at 10.6% in assay [8] (setting [18]) and 3.66% in [8] (setting [19]).

Turning to `Cn1cc(-c2nc3cnc(N4CCNCC4)nc3n(CCC#N)c2=O)c2ccccc21`, the Potency in assay [1] is > 11.4 µM (inactive); in [4], > 9.22 µM (inactive); in assay [17] it was 3.16 µM (active). For the same compound, the activity change, negative = inhibition is 14.5% (inactive) in assay [15], 1.75% (inactive) in [16] and 1.65% (inactive) in assay [8]. For the same compound, the compound was called inactive in assay [6]. The Potency result in assay [7], in [9], in [10], in [11], in [12] and in assay [13] was “inactive” throughout. In addition, the max response was -3.78% in assay [8] (setting [18]) and -5% in assay [8] (setting [19]).
